Test results published in PubChem BioAssay.
Unmarked numbers belong to inactive results. Activity calls are given as the source filed them. Unless noted, no stated cut-off is given here; in the data, active means inhibition above about 44%; inactive means the rest.

Key:
[1] = StAR promoter reporter inhibitors, counter-screen for LRH-1 inverse agonist project, cell-based, luminescence, high throughput (AID 651611; in the data active means inhibition above about 28%); conditions: StAR promoter luciferase reporter counterscreen, at 3.6 µM, stronger effect = higher value
[2] = biological target: Nuclear receptor subfamily 5 group A member 2 (Homo sapiens) (UniProt O00482); experiment: LRH-1 (NR5A2) inverse agonists, retest, confirmation, cell-based, luminescence (AID 651613; in the data active means inhibition above about 42%;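 further: HEK293T cells co-transfected with LRH-1 and StAR promoter luciferase reporter; 0% = vehicle wells and 100% = parental cells lacking receptor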); conditions: cell-based LRH-1 luciferase reporter, inverse agonism; at 3.6 µM; stronger effect = higher value
Chain of Nuclear receptor subfamily 5 group A member 2 (Homo sapiens) (O00482 whole entry, looked up): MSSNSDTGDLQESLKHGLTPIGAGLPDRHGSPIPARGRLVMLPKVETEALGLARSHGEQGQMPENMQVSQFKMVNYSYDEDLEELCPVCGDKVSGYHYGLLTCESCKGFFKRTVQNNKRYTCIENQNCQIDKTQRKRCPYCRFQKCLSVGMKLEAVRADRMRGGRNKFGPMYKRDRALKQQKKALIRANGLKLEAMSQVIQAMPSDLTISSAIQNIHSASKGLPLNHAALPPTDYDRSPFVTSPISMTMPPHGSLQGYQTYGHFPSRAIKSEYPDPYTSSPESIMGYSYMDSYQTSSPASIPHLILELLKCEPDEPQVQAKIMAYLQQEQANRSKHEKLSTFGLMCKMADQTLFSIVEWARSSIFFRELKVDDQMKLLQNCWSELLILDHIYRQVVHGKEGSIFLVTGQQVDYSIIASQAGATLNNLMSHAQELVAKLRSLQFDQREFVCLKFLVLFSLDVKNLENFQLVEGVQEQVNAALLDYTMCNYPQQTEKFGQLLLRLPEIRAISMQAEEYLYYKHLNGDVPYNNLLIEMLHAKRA

[3] = biological target: Steroidogenic factor 1 (Homo sapiens) (UniProt Q13285); experiment: SF1 (NR5A1) inverse agonists, counter-screen for LRH-1 inverse agonist project, cell-based, luminescence, high throughput (AID 651614); conditions: cell-based SF1 luciferase reporter, at 3.6 µM, stronger effect = higher value;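 further: cells cotransfected with StAR promoter reporter and SF1 expression vector; 0% = vehicle on cells with receptor and 100% = vehicle on cells lacking receptor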
Chain of Steroidogenic factor 1 (Homo sapiens) (Q13285 whole entry, looked up, the tested form may be a part): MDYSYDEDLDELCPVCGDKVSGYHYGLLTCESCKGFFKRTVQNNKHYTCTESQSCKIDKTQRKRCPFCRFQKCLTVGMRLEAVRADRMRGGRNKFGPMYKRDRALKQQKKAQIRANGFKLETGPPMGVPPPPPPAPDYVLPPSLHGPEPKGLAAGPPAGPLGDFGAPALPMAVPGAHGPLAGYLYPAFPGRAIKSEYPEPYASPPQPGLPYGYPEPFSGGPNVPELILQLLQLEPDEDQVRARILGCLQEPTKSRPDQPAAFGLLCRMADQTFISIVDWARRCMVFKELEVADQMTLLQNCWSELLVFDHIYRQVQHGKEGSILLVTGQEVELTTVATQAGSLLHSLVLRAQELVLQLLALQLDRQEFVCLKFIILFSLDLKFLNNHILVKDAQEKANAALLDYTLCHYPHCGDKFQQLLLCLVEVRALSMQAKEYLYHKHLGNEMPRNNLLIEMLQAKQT

[4] = VP16 transactivation reporter inhibitors, counter-screen for LRH-1 inverse agonist project, cell-based, luminescence, high throughput (AID 651615; in the data active means inhibition above about 33%); conditions: Gal4-VP16 luciferase reporter cells, at 3.6 µM, stronger effect = higher value

SMILES	inhibition [1]	inhibition [2]	inhibition [3]	inhibition [4]
O=C(Nc1cccnc1)c1ccc([N+](=O)[O-])o1	27.2%	61.9% (active)	58.5% (active)	-15.2%
Cc1onc(-c2c(F)cccc2Cl)c1C(=O)Oc1ccccc1	-12.8%	41.9% (active)	33.8%	11.2%
C/C(=N\Nc1nc(C)c(C)s1)c1ccc([N+](=O)[O-])cc1	-12.6%	49.1% (active)	47.8% (active)	-2.81%
Cc1ccc(SCc2ccc(C(=O)NCc3ccncc3)cc2)cc1	-0.78%	55.9% (active)	53.1% (active)	-0.6%
O=C(NCc1cccnc1)c1ccc([N+](=O)[O-])o1	16.3%	62.7% (active)	63.4% (active)	-3.23%
CC(C)NC(=O)N1Cc2cc(C(=O)NC3CCCCC3)nc(-c3cccc(-c4cccnc4)c3)c2[C@@H]1CCO	27.6%	62.6% (active)	62.5% (active)	-0.48%
Cc1cc(OCC(=O)Nc2cccnc2)c2c(C)c(C)c(=O)oc2c1	10.8%	63.2% (active)	52.8% (active)	-34.7%
O=C(CSc1nnc(CNC(=O)c2ccccc2F)o1)Nc1ccc2c(c1)OCCO2	10.5%	56.9% (active)	51.6% (active)	-7.98%
CCCCCOc1ccc(Br)cc1CSC(=N)N	41.5% (active)	99.7% (active)	66.2% (active)	84% (active)
CCCOc1ccc(NC(=O)CC2C(=O)N(C)C(=S)N2Cc2ccc3c(c2)OCO3)cc1 (configuration not stated)	6.7%	57.6% (active)	53.2% (active)	5.2%
O=c1[nH]c2cc3ccccc3cc2nc1-c1nnnn1C1CCCC1	33.8% (active)	33.4%	44.6% (active)	8.72%
Cc1cccc(NC(=O)COC(=O)CN2C(=O)c3ccccc3C2=O)c1C	7.19%	51% (active)	47.8% (active)	-15%
Cc1nc2ccc(NS(=O)(=O)c3ccc4c(c3)OCCO4)cc2s1	7.73%	56.4% (active)	57.4% (active)	52.6% (active)
COc1ccc(OCCNC(=O)C2(C)CCN2Cc2ccc(SC)cc2)cc1 (configuration not stated)	1.32%	46% (active)	45.9% (active)	2.76%
CN(C)c1ccc(CN(C(=O)C2COc3ccccc3O2)C2CCS(=O)(=O)C2)cc1 (configuration not stated)	3.73%	35.1%	39.1%	1.92%
COc1ccc2c(/C=C/c3cc[n+](C)cc3)c[nH]c2c1	28.7% (active)	64.1% (active)	56.3% (active)	50.9% (active)
Cc1ccccc1N=C1NC(=O)/C(=C/c2cccnc2)S1	13.1%	39.8%	40.2%	8.55%
Cc1ccn2c(=O)nc(SCC(=O)Nc3ccc4c(c3)OCCO4)nc2c1	-9.07%	49.3% (active)	51% (active)	-15.9%
CS(=O)(=O)N1CCN(c2ccccc2NC(=O)c2ccc([N+](=O)[O-])o2)CC1	11.6%	57.4% (active)	55.3% (active)	-20.1%
Cc1cc(C)c2sc(NC(=O)c3ccc([N+](=O)[O-])o3)nc2c1	-1.04%	54.4% (active)	53.5% (active)	-7.08%
CC(=O)Nc1ccc(NC(=O)CSc2nnc(NC(=O)C3CC3)s2)cc1	1.23%	49.6% (active)	48.2% (active)	-1.05%
Cc1c([N+](=O)[O-])cc(C(=O)Nc2ccc(Cc3ccncc3)cc2)cc1[N+](=O)[O-]	7.17%	48.7% (active)	45% (active)	-0.27%
COc1cc(CSc2nnnn2-c2ccc(C)cc2)cc(OC)c1OC	24.4%	53.3% (active)	61.1% (active)	44.8% (active)
CC(=O)c1ccc(NC(=O)CN2C(=O)NC3(CCc4ccccc43)C2=O)cc1 (configuration not stated)	12.2%	61.5% (active)	49.3% (active)	-0.14%
CCOc1ccc(NC(=O)CSc2nnc(C(C)C)n2CC)cc1	0.92%	49.3% (active)	50.3% (active)	-3.19%
COc1ccc(OCCNC(=O)C2(C)CCN2Cc2ccc3ccccc3c2)cc1 (configuration not stated)	13.6%	45.2% (active)	43.2% (active)	1.36%
CCn1c(=NC(=O)CCS(=O)(=O)c2ccccc2)sc2cccc(OC)c21	6.25%	108% (active)	70.3% (active)	69.2% (active)

SMILES	inhibition [1]	inhibition [2]	inhibition [3]	inhibition [4]
Cc1cc(NC(=O)CSc2nc3c(sc4ccccc43)c(=O)n2CCCN2CCOCC2)n[nH]1	48% (active)	70.3% (active)	44.2% (active)	-8.59%
N#CC1=C(N2CCOCC2)/C(=C\c2ccccc2)CC1	14.8%	51.9% (active)	46.6% (active)	8.41%
COc1cccc(-c2cc(NC=O)c3ncc(-c4ccc(C(C)=O)cc4)n3c2)c1	45.1% (active)	65.2% (active)	60.1% (active)	-11.4%
CCOc1ccc(OCCC(=O)OCC(=O)Nc2ccc3c(c2)OCCO3)cc1	-6.27%	41.5% (active)	37.1%	-6.23%
Nc1ccc(Nc2ccncc2[N+](=O)[O-])cc1	2.61%	65.6% (active)	61.9% (active)	15.7%
CCOc1ccc(NC(=O)CSc2nccn(-c3ccc4c(c3)OCCO4)c2=O)cc1	-5.61%	55% (active)	60.7% (active)	-10.1%
Cc1cc2nc(C3CCCCC3)c(Cc3ccsc3)n2c(C)c1Br	4.75%	36.2%	37.7%	22.4%
Cc1nc2ccccc2n1/N=C/c1ccc([N+](=O)[O-])s1	20.9%	68.2% (active)	71.4% (active)	29.6%
c1ccc(-c2nc(NCc3cccnc3)c3oc4ccccc4c3n2)cc1	19.2%	62.4% (active)	60.6% (active)	-22.9%
CC(NC(=O)c1ccco1)C(c1cccs1)N1CCN(c2ccccc2F)CC1 (configuration not stated)	3.57%	49.3% (active)	42.6%	13%
COc1cc([N+](=O)[O-])ccc1NC(=O)C[n+]1ccccc1	15.1%	58.8% (active)	55.6% (active)	3.98%
Cc1ccccc1C(=O)N1CCN(c2ccc(NC(=O)c3ccc([N+](=O)[O-])o3)cc2)CC1	25.2%	64.4% (active)	69.1% (active)	2.37%
CCCCSc1nc(SCC(=O)NCc2ccco2)c2c3c(sc2n1)COC(C)(CC)C3 (configuration not stated)	4.87%	53.8% (active)	44.6% (active)	-1.29%
Nc1nc2ccccc2cc1C(=O)NCc1ccc(-c2ccccc2)cc1	24.6%	59.4% (active)	58.6% (active)	55.9% (active)
CCCc1cc(=O)oc2cc(OCC(=O)NCc3ccccn3)ccc12	10.6%	55.5% (active)	59.1% (active)	-9.39%
CCCOc1ccc(Cn2cnc3ccccc32)cc1	5.08%	54.6% (active)	52.4% (active)	27.3%
O=C(CSc1nnnn1C1CCCC1)Nc1ccc2c(c1)OCCO2	-0.49%	44.7% (active)	42.3%	-30.9%
CC(NC(=O)CCl)c1ccccc1Br (configuration not stated)	23.9%	60.2% (active)	57.4% (active)	-27.4%
COc1ccc(NS(=O)(=O)c2cccc(NC(=O)c3ccc(Cl)nc3)c2)cc1	37.9% (active)	63.3% (active)	66% (active)	55.4% (active)
c1ccc(Oc2nc(-c3cccnc3)nc3ccccc23)cc1	10.6%	57.3% (active)	53.3% (active)	1.32%
O=C(Nc1ccc(C(=O)N2CCOCC2)cc1)c1cccc([N+](=O)[O-])c1	1.39%	48.4% (active)	41.9%	-0.69%
COc1ccc(-n2c(N)c(C(=O)NCc3cccnc3)sc2=S)cc1	4.01%	48.7% (active)	50.4% (active)	-1.03%
O=C(c1ccccc1)c1cc(-c2ccccn2)c(N2CCOCC2)s1	-8.68%	68.3% (active)	63.4% (active)	0.02%
Cc1cc(/C=N/NC(N)=S)c(C)n1-c1ccc(Cl)c(Cl)c1	7.41%	44.5% (active)	39.2%	22.5%
COc1ccc(-c2cc(NC=O)c3ncc(-c4ccc(C(C)=O)cc4)n3c2)cn1	41.6% (active)	66% (active)	59% (active)	-15.1%
CCCCc1c(O)nc(SCC(=O)Nc2ccc3c(c2)CCC3)[nH]c1=O	6.25%	37.2%	51.8% (active)	0.43%
